Assay results reported in PubChem BioAssay (NCATS).
Inconclusive results are not listed. Active and inactive are the calls of the source. Calls come from the whole dose curve; as a rule, active = well fitted curve in the direction sought with a large enough effect; inconclusive = small, poorly fitted or top-dose-only effect, or another doubt; inactive = no such curve, though single readings can be large; an effect the other way counts as inactive or inconclusive.

Assays:
[1] = MCF7 Cancer Cell Toxicity qHTS against the NCATS CANVASS Library (AID 1347369); note: series mostly up to about 46 µM
Outline: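 Cells seeded at 500/well, then compound pinned. Plates incubated 72 hr at 37C, 5% CO2. CellTiterGlo added; luminescence read.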

[2] = qHTS for ATAD5 Antagonist screened against the NCATS CANVASS Library (AID 1347370);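 note: HEK293T cells carrying an ATAD5 luciferase reporter co-treated with 10 µM 5-fluorouridine; series mostly up to about 46 µM; nearly all actives have a fitted effect of over 65% in size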
Outline: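 Compounds (11-point) co-dosed with 10 µM 5-FUrd for 16 h at 37 °C onto HEK293T-ATAD5 luciferase reporter cells. Viability measured by CellTiter-Fluor fluorescence, then ATAD5 reporter signal by luminescence.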

[3] = J3T Cancer Cell Toxicity qHTS against the NCATS CANVASS Library (AID 1347371);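 note: J3T is a canine glioma cancer cell line seeded at 500 cells per well; series mostly up to about 46 µM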
Outline: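 Luminescence from CellTiterGlo, reporting cellular ATP, serves as the viability measure after 72 hr compound treatment of J3T canine glioma cells seeded at 500 cells/well.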

[4] = target: Nuclear receptor subfamily 1 group I member 3 (Homo sapiens) (UniProt Q14994); test: qHTS for Constitutive Androstane Receptor (CAR) Antagonist screened against the NCATS CANVASS Library (AID 1347372);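 note: cells stimulated with 50 nM CITCO agonist so inhibition reflects antagonism; series mostly up to about 46 µM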
Outline: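 Antagonist mode: compound added alongside 50 nM CITCO to HepG2-hCAR-CYP2B6 reporter cells, 24hr at 37C. Viability by CellTiter-Fluor fluorescence, then CAR-driven luciferase by ONE-Glo luminescence.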

[5] = target: Nuclear receptor subfamily 1 group I member 3 (Homo sapiens) (UniProt Q14994); test: qHTS for Constitutive Androstane Receptor (CAR) Agonist screened against the NCATS CANVASS Library (AID 1347373);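 note: every well also contained 1.5 µM PK11195 alongside the test compound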
Outline: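 Cells were plated and allowed to attach for 4hr, then dosed with compound in an 11-point series alongside 1.5uM PK11195. After 24hr at 37C, viability was measured fluorometrically and CAR-driven CYP2B6 reporter luminescence was recorded.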

[6] = qHTS for Hypoxia signaling pathway (HIF-1) antagonists against the NCATS CANVASS Library (AID 1347374);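 note: HRE-bla ME-180 cells stimulated with cobalt chloride to stabilize HIF-1alpha; series mostly up to about 38 µM; nearly all actives have a fitted effect of over 60% in size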
Outline: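 Antagonism scored as loss of CoCl2-driven (60 uM stock added) HRE beta-lactamase signal, read by CCF4 FRET at 460/530 nm. Compounds were tested in an 11-point series on ME-180 reporter cells for 17 hrs at 37C, with parallel CellTiter-Glo cytotoxicity.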

[7] = qHTS for Hypoxia signaling pathway (HIF-1) agonists against the NCATS CANVASS Library (AID 1347375)
Outline: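 Cells plated and rested 5 h, compounds pinned in DMSO across 11 concentrations, incubated 17 h at 37C, loaded with CCF4-AM for 2 h, fluorescence read at 460 and 530 nm, then CellTiter-Glo luminescence measured for viability and normalization.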

[8] = 10-beta competent E. coli microbial cell viability qHTS against the NCATS CANVASS Library (AID 1347376); note: series mostly up to about 46 µM
Outline: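 Bacterial suspension diluted to 0.2 OD was dosed with compounds, 11-point series, then held overnight at 37C. BacTiter-Glo reagent was added, and after 20 min at room temperature ATP-dependent luminescence was measured.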

[9] = DH5-alpha competent E. coli microbial cell viability qHTS against the NCATS CANVASS Library (AID 1347377); details: outcome: dose series up to 46.1 µM unless noted
Outline: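 Bacteria were dispensed at 0.2 OD, then compounds were pin-transferred. Plates were incubated overnight at 37C, after which BacTiter-Glo was added and luminescence measured 20 min later.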

[10] = qHTS for H2AX Agonists against the NCATS CANVASS Library (AID 1347378);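 note: phospho-H2AX S139 level in CHO-K1 lysates by TR-FRET emission ratio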
Outline: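 CHO-K1, 1000 cells/well, o/n 37C; cpd several conc, 3 hr 37C, 0.76% DMSO; lyse 30 min RT; cryptate anti-pH2AX(S139) + d2 anti-H2AX, 24 hr RT; HTRF 665/620.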

[11] = qHTS for Inflammasome Signaling Inhibitors: IL-1-beta AlphaLISA screen against the NCATS CANVASS Library (AID 1347379);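 note: human THP-1 cells primed with LPS then triggered with ATP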
Outline: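 Secreted IL-1B from human THP-1 cells quantified by AlphaLISA 16 hr after compound addition (final up to 57.5 uM). A 1 hr compound pretreatment preceded inflammasome activation with 250 ng/mL LPS plus 1.25 mM ATP (final).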

[12] = qHTS for Antimalaria activity screened against the NCATS CANVASS Library (AID 1347380);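 note: Plasmodium falciparum strain Dd2 asexual parasites grown in red blood cells; series mostly up to about 29 µM; nearly all actives have a fitted effect of over 40% in size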
Outline: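 Compounds are titrated over 11 concentrations onto Dd2 parasite cultures (0.3% parasitemia, 2.5% hematocrit). Growth over 72 h at 37C in low oxygen is measured as SYBR Green DNA fluorescence after lysis.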

[13] = Inflammasome Signaling qHTS Counterscreen: IL-1-beta AlphaLISA counterscreen against the NCATS CANVASS Library (AID 1347381);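 note: cell-free check with purified IL-1β in medium and no THP-1 cells; series mostly up to about 57 µM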
Outline: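 Purified IL-1-beta (4 pg/well) + compound, 11-pt conc. series; acceptor beads 6 ug/mL + biotin-Ab 0.6 nM final, 1 h RT; SA-donor 24 ug/ml final, 30 min dark RT; read ex 680/em 615.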

[14] = Cytotoxicity qHTS for assessment of Hepg2 cells membrane integrity screened against the NCATS CANVASS Library (AID 1347387)
Outline: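 Cells were seeded at 2000 per well and left overnight to attach. Compounds were pin-transferred to give 0.59 nM - 46 uM in an 11-point series and incubated 5 hr at 37C. CytoTox-ONE reagent was added and, after 10 min at room temperature, fluorescence (ex 560, em 590 nm) was read.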

[15] = qHTS for Activators of p53 Stress Response Pathway screened against the NCATS CANVASS Library (AID 1347388)
Outline: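 Beta-lactamase reporter driven by p53 response elements in HCT-116 cells, read as the 460 nm/530 nm emission ratio after CCF4 loading, following 16 h of exposure to an 11-point series. Cell viability was measured in the same wells by CellTiter-Glo luminescence.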

[16] = qHTS assay for small molecule disruptors of mitochondrial membrane potential screened against the NCATS CANVASS Library (AID 1347389); note: series mostly up to about 46 µM; nearly all actives have a fitted effect of over 60% in size
Outline: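 Mitochondrial depolarization in HepG2 cells is scored as a falling aggregate-to-monomer fluorescence ratio after 1 hr compound exposure and 30 min staining with Mito-MPS dye at 37C, each compound tested as an 11-point titration.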

[17] = Secretion counterscreen for inhibitors of the SERCaMP assay screened against the NCATS CANVASS Library (AID 1347390);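 note: light from luciferase secreted into medium read as a measure of general secretion; series mostly up to about 77 µM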
Outline: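 SH-SY5Y-GLuc STOP cells; 4 h attach; cpds 0.001 - 77 uM (qHTS, 11 pts), 20 h 37C/5% CO2; coelenterazine in glow buffer; luminescence, 5 s exposure.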

[18] = qHTS for activators of Nrf2/ARE signaling pathway screened against the NCATS CANVASS Library (AID 1347391); note: nearly all actives have a fitted effect of over 60% in size
Outline: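 Beta-lactamase reporter signal, read as 460 and 530 nm emission under 405 nm excitation after 2 h CCF4 loading, reflected ARE activation in HepG2 cells treated 16 h with an 11-point series.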

[19] = qHTS for inhibitors of ER calcium dysfunction: SERCaMP assay screened against the NCATS CANVASS Library (AID 1347393);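 note: series mostly up to about 77 µM; lower secreted reporter signal means inhibitor of ER calcium depletion; nearly all actives have a fitted effect of over 40% in size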
Outline: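 Thapsigargin-induced ER calcium depletion drives GLuc-SERCaMP secretion from SH-SY5Y cells; compounds given 16 h beforehand were scored by lowered coelenterazine luminescence after 4 h challenge.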

[20] = Vero-766 cells viability qHTS against the NCATS CANVASS Library: Counterscreen for Zika virus inhibition assay (AID 1347394); note: series mostly up to about 46 µM; nearly all actives have a fitted effect of over 60% in size
Outline: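 Vero 766, no virus; 1000 cells/well; o/n attach; cpd 11-pt; 72 h, 37C, 5% CO2; CTG luminescence; cell-free media wells = 100% inhibition.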

[21] = qHTS for inhibitors of Wild type Zika virus screened against the NCATS CANVASS Library (AID 1347396);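 note: ATP luminescence of surviving cells so rescue from viral cell killing; series mostly up to about 46 µM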
Outline: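 Vero 766 (African green monkey) cells, 1000 per well, attached overnight, then compounds were added in an 11-point series before wild-type Zika virus infection. After 72 h at 37C, cell viability was read as CellTiter Glo luminescence.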

[22] = Viability qHTS for inhibitors of the SERCaMP assay screened against the NCATS CANVASS Library (AID 1347400); note: series mostly up to about 92 µM; nearly all actives have a fitted effect of over 70% in size
Outline: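 Seed SH-SY5Y-GLuc SERCaMP MJH297 cells at 1000 per well, incubate 4 h, add compounds across an 11-point range, incubate 48 h at 37C, then add CellTiter-Glo and read luminescence.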

[23] = Redox Reaction Profiling qHTS: Assay Interference Panel against the NCATS CANVASS Library (AID 1347401)
Outline: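 Redox-cycling liability assessed as DTT-driven conversion of resazurin (5 uM, with 200 uM DTT, HEPES pH 7.3) to fluorescent resorufin. Fluorescence at 525/598 nm measured initially and after 15 min dark incubation.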

Measured: Potency

Nuclear receptor subfamily 1 group I member 3 (Homo sapiens), sequence (Q14994 whole entry, looked up): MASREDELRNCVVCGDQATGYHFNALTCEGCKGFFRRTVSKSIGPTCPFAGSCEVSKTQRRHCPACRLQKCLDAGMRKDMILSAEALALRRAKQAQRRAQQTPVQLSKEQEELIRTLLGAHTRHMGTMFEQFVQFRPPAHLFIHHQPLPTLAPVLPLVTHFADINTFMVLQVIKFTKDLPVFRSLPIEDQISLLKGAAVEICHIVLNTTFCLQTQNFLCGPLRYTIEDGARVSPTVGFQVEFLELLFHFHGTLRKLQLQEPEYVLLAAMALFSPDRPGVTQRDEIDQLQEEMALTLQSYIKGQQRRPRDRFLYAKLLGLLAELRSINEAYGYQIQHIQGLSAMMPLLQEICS

C=C1C[C@@]23C=CC(=O)[C@@](C)(CCC(=O)Nc4c(O)ccc(C(=O)O)c4O)C2C[C@@H]1CC3O (stereo partly drawn)
inactive: all assays above
